“And” between values parts separate entries of the source, which are not always exact repeats. Equal entries are not always repeated. The whole screen tested about 5,500 compounds, of which about 2,000 (36%) were called active. Not shown: some 18% with an inconclusive outcome. No stated cut-off is given here; in the data, active means normalized growth mostly below about 0.91 (no sharp cut-off); inconclusive means no clear call, values can overlap the other calls; inactive means mostly above about 0.92. The list shows a part of the results.
Assay: chemical genetic growth profiling, strain panel (AID 1159580);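 further: tested at 20 µM; growth read once vehicle control cultures reached saturation at 30 °C; 1 = growth at the plate median or of vehicle wells; lower values mean less growth of the strain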
Settings: growth OD

Measured: normalized growth

O=C(O)c1cc(=O)c2ccccc2[nH]1
inactive: S. cerevisiae deletion strains, locus YJR075W, strain HOC1, hits give low values 0.999 | S. cerevisiae deletion strains, locus YKL009W, strain mrt4, hits give low values 1.01 | S. cerevisiae deletion strains, locus YKL068W, hits give low values 0.991 | S. cerevisiae deletion strains, locus YKL085W, strain MDH1 (second series), hits give low values 0.998 | S. cerevisiae deletion strains, locus YKL085W, strain MDH1, hits give low values 0.998 | S. cerevisiae deletion strains, locus YKL160W, strain elf1, hits give low values 0.993 | S. cerevisiae deletion strains, locus YKL190W, strain CNB1, hits give low values 1 | S. cerevisiae deletion strains, locus YKR001C, strain vps1, hits give low values 1.01 | S. cerevisiae deletion strains, locus YKR026C, strain gcn3, hits give low values 0.98 | S. cerevisiae deletion strains, locus YKR091W, strain srl3, hits give low values 0.993 | S. cerevisiae deletion strains, locus YLL001W, strain dnm1, hits give low values 0.991 | S. cerevisiae deletion strains, locus YLL026W, hits give low values 0.994 | S. cerevisiae deletion strains, locus YLL041C, strain sdh2, hits give low values 0.98 | S. cerevisiae deletion strains, locus YLR027C, strain aat2, hits give low values 0.989 | S. cerevisiae deletion strains, locus YLR039C, strain RIC1, hits give low values 1.01 | S. cerevisiae deletion strains, locus YLR058C, strain SHM2, hits give low values 0.972 | S. cerevisiae deletion strains, locus YLR102C, strain apc9, hits give low values 1 | S. cerevisiae deletion strains, locus YLR113W, strain HOG1, hits give low values 1.01 | S. cerevisiae deletion strains, locus YLR221C, strain rsa3, hits give low values 0.973 | S. cerevisiae deletion strains, locus YLR258W, strain gsy2, hits give low values 0.98 | S. cerevisiae deletion strains, locus YLR262C, strain YPT6 (second series), hits give low values 1.04 | S. cerevisiae deletion strains, locus YLR262C, strain YPT6, hits give low values 1 | S. cerevisiae deletion strains, locus YLR268W, strain sec22, hits give low values 1.01 | S. cerevisiae deletion strains, locus YLR320W, strain mms22, hits give low values 0.977 | S. cerevisiae deletion strains, locus YLR330W, strain CHS5, hits give low values 0.989 | S. cerevisiae deletion strains, locus YLR342W, strain FKS1 (second series), hits give low values 1.01 | S. cerevisiae deletion strains, locus YLR342W, strain FKS1, hits give low values 0.986 | S. cerevisiae deletion strains, locus YLR357W, strain rsc2, hits give low values 0.936 | S. cerevisiae deletion strains, locus YLR370C, strain arc18, hits give low values 0.987 | S. cerevisiae deletion strains, locus YLR371W, strain rom2, hits give low values 0.986 | S. cerevisiae deletion strains, locus YLR384C, strain iki3, hits give low values 0.942 | S. cerevisiae deletion strains, locus YLR418C, strain cdc73, hits give low values 1.05 | S. cerevisiae deletion strains, locus YML016C, strain PPZ1, hits give low values 0.984 | S. cerevisiae deletion strains, locus YML032C, strain rad52, hits give low values 0.976 | S. cerevisiae deletion strains, locus YML120C, strain ndi1, hits give low values 0.99 | S. cerevisiae deletion strains, locus YML124C, strain tub3, hits give low values 0.992 | S. cerevisiae deletion strains, locus YMR058W, strain fet3, hits give low values 0.99 | S. cerevisiae deletion strains, locus YMR078C, strain ctf18, hits give low values 0.984 | S. cerevisiae deletion strains, locus YMR125W, strain sto1, hits give low values 0.972 | S. cerevisiae deletion strains, locus YMR129W, hits give low values 1 | S. cerevisiae deletion strains, locus YMR205C, strain PFK2, hits give low values 0.986 | S. cerevisiae deletion strains, locus YMR223W, strain ubp8, hits give low values 0.985 | S. cerevisiae deletion strains, locus YMR231W, strain pep5, hits give low values 0.973 | S. cerevisiae deletion strains, locus YMR263W, strain SAP30, hits give low values 0.988 and 0.996 | S. cerevisiae deletion strains, locus YMR307W, strain GAS1, hits give low values 1.09 | S. cerevisiae deletion strains, locus YNL067W, strain RPL9B, hits give low values 0.998 | S. cerevisiae deletion strains, locus YNL071W, strain lat1, hits give low values 1.01 | S. cerevisiae deletion strains, locus YNL128W, strain TEP1, hits give low values 0.963 | S. cerevisiae deletion strains, locus YNL153C, strain GIM3, hits give low values 1 and 1.01 | S. cerevisiae deletion strains, locus YNL175C, strain NOP13, hits give low values 0.978 | S. cerevisiae deletion strains, locus YNL183C, strain NPR1, hits give low values 0.893 | S. cerevisiae deletion strains, locus YNL197C, strain WHI3, hits give low values 0.981 | S. cerevisiae deletion strains, locus YNL209W, strain ssb2, hits give low values 0.989 | S. cerevisiae deletion strains, locus YNL224C, strain SQS1, hits give low values 0.989 | S. cerevisiae deletion strains, locus YNL233W, strain BNI4, hits give low values 0.993 | S. cerevisiae deletion strains, locus YNL248C, strain rpa49, hits give low values 0.987 | S. cerevisiae deletion strains, locus YNL250W, strain rad50, hits give low values 0.976 | S. cerevisiae deletion strains, locus YNL271C, strain bni1, hits give low values 0.997 | S. cerevisiae deletion strains, locus YNL298W, strain CLA4, hits give low values 1 | S. cerevisiae deletion strains, locus YNL307C, strain MCK1, hits give low values 0.998 | S. cerevisiae deletion strains, locus YNL322C, strain KRE1 (second series), hits give low values 0.975 | S. cerevisiae deletion strains, locus YNL322C, strain KRE1, hits give low values 0.991 and 1 | S. cerevisiae deletion strains, locus YNR049C, strain mso1, hits give low values 0.983 | S. cerevisiae deletion strains, locus YNR052C, strain pop2, hits give low values 1 | S. cerevisiae deletion strains, locus YOL006C, strain TOP1, hits give low values 1 | S. cerevisiae deletion strains, locus YOL012C, strain htz1 1.51 | S. cerevisiae deletion strains, locus YOL147C, strain pex11, hits give low values 0.999 | S. cerevisiae deletion strains, locus YOR001W, strain rrp6, hits give low values 0.954 | S. cerevisiae deletion strains, locus YOR061W, strain CKA2, hits give low values 0.969 | S. cerevisiae deletion strains, locus YOR069W, strain VPS5, hits give low values 0.995 | S. cerevisiae deletion strains, locus YOR070C, strain gyp1, hits give low values 0.995 | S. cerevisiae deletion strains, locus YOR080W, strain dia2, hits give low values 0.974 | S. cerevisiae deletion strains, locus YOR083W, strain WHI5 (second series), hits give low values 1.02 | S. cerevisiae deletion strains, locus YOR083W, strain WHI5, hits give low values 0.999 | S. cerevisiae deletion strains, locus YOR106W, strain vam3, hits give low values 1.01 | S. cerevisiae deletion strains, locus YOR136W, strain idh2, hits give low values 0.99 | S. cerevisiae deletion strains, locus YOR144C, strain elg1, hits give low values 0.994 | S. cerevisiae deletion strains, locus YOR184W, strain ser1, hits give low values 0.994 | S. cerevisiae deletion strains, locus YOR231W, strain MKK1, hits give low values 0.988 | S. cerevisiae deletion strains, locus YOR265W, strain rbl2, hits give low values 1 | S. cerevisiae deletion strains, locus YOR270C, strain vph1, hits give low values 1 | S. cerevisiae deletion strains, locus YOR290C, strain snf2, hits give low values 0.986 | S. cerevisiae deletion strains, locus YOR316C, strain cot1, hits give low values 0.983 | S. cerevisiae deletion strains, locus YPL051W, strain arl3, hits give low values 0.997 | S. cerevisiae deletion strains, locus YPL055C, strain LGE1, hits give low values 0.976 and 1.01 | S. cerevisiae deletion strains, locus YPL078C, strain atp4, hits give low values 0.987 | S. cerevisiae deletion strains, locus YPL106C, strain sse1, hits give low values 0.972 | S. cerevisiae deletion strains, locus YPL240C, strain hsp82, hits give low values 0.982 | S. cerevisiae deletion strains, locus YPL241C, strain CIN2, hits give low values 0.996 | S. cerevisiae deletion strains, locus YPL256C, strain CLN2, hits give low values 0.954 | S. cerevisiae deletion strains, locus YPR119W, strain clb2, hits give low values 0.99 | S. cerevisiae deletion strains, locus YPR141C, strain kar3, hits give low values 0.977 | S. cerevisiae deletion strains, locus YPR163C, strain tif3, hits give low values 0.997 | S. cerevisiae deletion strains, locus YPR167C, strain met16, hits give low values 0.997 | S. cerevisiae deletion strains, strain wtn01, hits give low values 0.992 | S. cerevisiae strains, strain wild type, hits give low values 0.992
